PubChem BioAssay (Tox21)
Records with an inconclusive call do not appear. Active and inactive are the calls of the source. Unless noted, calls follow the shape of the full dose curve.

Experiments:
[1] = qHTS assay to identify small molecule agonists of the peroxisome proliferator-activated receptor delta (PPARd) signaling pathway - cell viability counter screen (AID 743211; active = well fitted curve in the direction sought with a large enough effect in the repeat runs; an effect the other way counts as inactive or inconclusive; also: % is scaled to controls: 0 for no effect and ±100 for the full control effect; nearly all actives have a fitted effect of over 55% in size)
How it was run: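 PPARd-bla HEK293H cells (3000/well) were pre-incubated 5 h at 37 C, then exposed to compound for 17 h at 37 C. After 2 h with LiveBLAzer substrate, CellTiter-Glo was added to the same wells; luminescence read after 30 min at room temperature.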

[2] = molecular target: Peroxisome proliferator-activated receptor delta (Homo sapiens) (UniProt Q03181); assay: qHTS assay to identify small molecule agonists of the peroxisome proliferator-activated receptor delta (PPARd) signaling pathway (AID 743212); also: % is scaled to controls: 0 for no effect and ±100 for the full control effect
Sequence of Peroxisome proliferator-activated receptor delta (Homo sapiens) (Q03181 whole entry, looked up): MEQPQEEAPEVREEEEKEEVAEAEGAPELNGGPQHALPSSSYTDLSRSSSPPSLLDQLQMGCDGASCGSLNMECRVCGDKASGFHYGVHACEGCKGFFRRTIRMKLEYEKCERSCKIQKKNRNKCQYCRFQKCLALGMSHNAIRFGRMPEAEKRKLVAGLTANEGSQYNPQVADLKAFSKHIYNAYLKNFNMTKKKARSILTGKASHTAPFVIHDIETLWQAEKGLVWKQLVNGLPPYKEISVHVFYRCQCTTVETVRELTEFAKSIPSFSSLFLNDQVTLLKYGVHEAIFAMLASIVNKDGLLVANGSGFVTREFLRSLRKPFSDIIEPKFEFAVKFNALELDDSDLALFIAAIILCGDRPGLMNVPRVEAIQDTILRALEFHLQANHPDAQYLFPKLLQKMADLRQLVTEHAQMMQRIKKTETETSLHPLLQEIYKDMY
How it was run: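 HEK293H UAS-bla reporter cells, human PPARd system; compounds delivered in DMSO after 5 h plating, then at 37 C. Beta-lactamase FRET read, 2 h RT substrate step.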

[3] = molecular target: Bile acid receptor (Homo sapiens) (UniProt Q96RI1); assay: qHTS assay to identify small molecule antagonists of the farnesoid-X-receptor (FXR) signaling pathway (AID 743217; active = well fitted inhibition curve with a large enough effect in the signal ratio in the repeat runs, not every such curve was filed as active; the % refers to the signal ratio; also: % is scaled to controls: 0 for no effect and ±100 for the full control effect)
Sequence of Bile acid receptor (Homo sapiens) (Q96RI1 whole entry, looked up): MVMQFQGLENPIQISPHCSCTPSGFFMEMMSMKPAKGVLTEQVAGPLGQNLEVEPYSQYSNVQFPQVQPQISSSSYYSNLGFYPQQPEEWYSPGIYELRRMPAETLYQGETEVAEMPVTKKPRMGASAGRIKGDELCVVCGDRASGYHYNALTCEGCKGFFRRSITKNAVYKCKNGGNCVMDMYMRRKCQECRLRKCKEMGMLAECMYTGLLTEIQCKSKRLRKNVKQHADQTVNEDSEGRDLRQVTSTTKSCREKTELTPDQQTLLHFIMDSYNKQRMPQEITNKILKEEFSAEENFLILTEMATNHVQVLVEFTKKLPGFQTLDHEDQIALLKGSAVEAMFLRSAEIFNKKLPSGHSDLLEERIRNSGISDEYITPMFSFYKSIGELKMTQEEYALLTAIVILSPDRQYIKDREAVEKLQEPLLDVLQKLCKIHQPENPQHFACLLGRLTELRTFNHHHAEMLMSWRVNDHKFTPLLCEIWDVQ
How it was run: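 GeneBLAzer FXR-UAS-bla HEK 293T, CDCA-stimulated (50 uM final). Compound treatment 16 h, 37 °C. Detection: beta-lactamase cleavage of B/G FRET substrate, fluorescence.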

[4] = qHTS assay to identify small molecule agonists of the farnesoid-X-receptor (FXR) signaling pathway - cell viability counter screen (AID 743218; active = well fitted curve in the direction sought with a large enough effect in the repeat runs; an effect the other way counts as inactive or inconclusive; also: % is scaled to controls: 0 for no effect and ±100 for the full control effect; nearly all actives have a fitted effect of over 45% in size)
How it was run: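 Parallel cytotoxicity test: compound-treated (16 h, 37 C) HEK 293T FXR-bla reporter cells were lysed with CellTiter-Glo and luminescence recorded.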

[5] = molecular target: Bile acid receptor (Homo sapiens) (UniProt Q96RI1); assay: qHTS assay to identify small molecule agonists of the farnesoid-X-receptor (FXR) signaling pathway (AID 743220; active = well fitted activation curve with a large enough effect in the signal ratio in the repeat runs, not every such curve was filed as active; the % refers to the signal ratio; also: % is scaled to controls: 0 for no effect and ±100 for the full control effect)
How it was run: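 Beta-lactamase reporter under UAS control in GeneBLAzer FXR HEK 293T cells (5000/well) measured with LiveBLAzer FRET substrate after 2 h at room temperature. Compound exposure lasted 16 h at 37C.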

[6] = qHTS assay to identify small molecule antagonists of the farnesoid-X-receptor (FXR) signaling pathway - cell viability counter screen (AID 743221; active = well fitted cell-killing curve with a large enough effect in the repeat runs, not every such curve was filed as active; also: % is scaled to controls: 0 for no effect and ±100 for the full control effect; nearly all actives have a fitted effect of over 50% in size)
How it was run: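 GeneBLAzer FXR-UAS-bla HEK 293T cells, compound plus chenodeoxycholic acid (50 uM final), 16 h at 37 C. CellTiter-Glo added to the same wells after the beta-lactamase read; luminescence read after 30 min at room temperature as viability.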

[7] = molecular target: Vitamin D3 receptor (Homo sapiens) (UniProt P11473); assay: qHTS assay to identify small molecule agonists of the vitamin D receptor (VDR) signaling pathway (AID 743222); also: % is scaled to controls: 0 for no effect and ±100 for the full control effect
Sequence of Vitamin D3 receptor (Homo sapiens) (P11473 whole entry, looked up): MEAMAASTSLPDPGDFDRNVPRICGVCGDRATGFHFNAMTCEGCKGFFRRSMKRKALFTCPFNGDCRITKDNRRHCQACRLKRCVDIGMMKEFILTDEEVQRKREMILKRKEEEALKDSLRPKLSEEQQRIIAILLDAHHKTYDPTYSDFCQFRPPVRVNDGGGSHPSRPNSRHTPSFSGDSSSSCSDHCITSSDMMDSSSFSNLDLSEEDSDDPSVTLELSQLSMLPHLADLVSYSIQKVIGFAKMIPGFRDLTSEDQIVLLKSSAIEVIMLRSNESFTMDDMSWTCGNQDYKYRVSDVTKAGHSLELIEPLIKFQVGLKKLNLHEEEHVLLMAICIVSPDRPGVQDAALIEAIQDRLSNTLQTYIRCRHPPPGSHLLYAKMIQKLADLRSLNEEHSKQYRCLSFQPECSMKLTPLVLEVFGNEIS
How it was run: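 In VDR-bla cells, compound-induced beta-lactamase expression is quantified by FRET substrate fluorescence. Treatment lasts 16 h at 37C; substrate develops 2 h at room temperature.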

[8] = qHTS assay to identify small molecule agonists of the vitamin D receptor (VDR) signaling pathway - cell viability counter screen (AID 743224; active = well fitted curve in the direction sought with a large enough effect in the repeat runs; an effect the other way counts as inactive or inconclusive; also: series mostly up to about 63 µM; % is scaled to controls: 0 for no effect and ±100 for the full control effect; nearly all actives have a fitted effect of over 50% in size)
How it was run: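 Plated VDR-bla cells (4 h, 37C) received compound, incubated 16 h, then LiveBLAzer substrate 2 h RT; CellTiter-Glo added afterwards, luminescence read at 30 min.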

[9] = qHTS assay to identify small molecule agonists of the NFkB signaling pathway (AID 1159509; active = well fitted curve in the direction sought with a large enough effect in the signal ratio in the repeat runs, not every such curve was filed as active; the % refers to the signal ratio)
How it was run: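 NFkB-bla ME-180 cells with a beta-lactamase reporter under an NF-kB response element were plated overnight, treated with compounds in DMSO for 5 hr at 37 C, then loaded with FRET substrate for 1.5 hr at room temperature.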

[10] = qHTS assay to identify small molecule agonists of the NFkB signaling pathway - cell viability counter screen (AID 1159515); also: series mostly up to about 61 µM; % is scaled to controls: 0 for no effect and ±100 for the full control effect; nearly all actives have a fitted effect of over 55% in size
How it was run: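 Using the same wells as the NFkB reporter read, ME-180 NFkB-bla cells given compounds for 5 hr were assessed for viability via CellTiter-Glo, with luminescence taken after a 30 min room-temperature incubation.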

[11] = qHTS assay to identify small molecule agonists of the endoplasmic reticulum stress response signaling pathway (AID 1159516; active = well fitted activation curve with a large enough effect in the signal ratio in the repeat runs, not every such curve was filed as active; the % refers to the signal ratio; also: % is scaled to controls: 0 for no effect and ±100 for the full control effect)
How it was run: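 An ESRE-bla HeLa cell assay: compounds were pin-transferred from DMSO onto overnight-plated cells and left 5 hr at 37 C. Substrate was then loaded for 2 hr at room temperature before reading fluorescence at 460 nm and 530 nm.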

[12] = qHTS assay to identify small molecule agonists of the endoplasmic reticulum stress response signaling pathway - cell viability counter screen (AID 1159517);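 also: HeLa cells carrying an ER stress response element beta-lactamase reporter; series mostly up to about 61 µM; % is scaled to controls: 0 for no effect and ±100 for the full control effect; nearly all actives have a fitted effect of over 50% in size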
How it was run: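 Cells, HeLa ESRE-bla; density, 1,500/well; dosing, 5 hr at 37 C, 5% CO2; readout, CellTiter-Glo luminescence after 30 min RT.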

[13] = qHTS assay to identify small molecule antagonists of the retinoid-related orphan receptor gamma (ROR-gamma) signaling pathway - cell viability counter screen (AID 1159520; active = well fitted curve in the direction sought with a large enough effect in the repeat runs; an effect the other way counts as inactive or inconclusive; also: % is scaled to controls: 0 for no effect and ±100 for the full control effect; nearly all actives have a fitted effect of over 50% in size)
How it was run: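 Cytotoxicity was read from cellular ATP (CellTiter-Glo luminescence) after 16 hr at 37 C with 1 uM doxycycline induction. The inducer was added 2 hr after compound transfer to Tet-on ROR gamma CHO cells.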

[14] = molecular target: Nuclear receptor ROR-gamma (Homo sapiens) (UniProt P51449); assay: qHTS assay to identify small molecule antagonists of the retinoid-related orphan receptor gamma (ROR-gamma) signaling pathway (AID 1159521; active = well fitted curve in the direction sought with a large enough effect in the repeat runs; an effect the other way counts as inactive or inconclusive)
How it was run: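 Tet-on ROR-gamma CHO cells with ROR response element-luciferase reporter; compounds added 2 hr before 1 uM doxycycline induction, then 16 hr at 37 C. Antagonism scored as decreased ONE-Glo luminescence.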

[15] = qHTS assay to identify small molecule agonists of the AP-1 signaling pathway - cell viability counter screen (AID 1159525); also: nearly all actives have a fitted effect of over 55% in size
How it was run: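 Luminescent ATP readout (Cell Titer Glo, 30 min RT), normalised to DMSO and tetra n-octyl ammonium bromide controls. Cells were ME-180 AP-1-bla in 0.5% dialyzed FBS Opti-MEM, with a 5 h, 37 °C compound exposure.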

[16] = qHTS assay to identify small molecule agonists of the AP-1 signaling pathway (AID 1159526); also: % is scaled to controls: 0 for no effect and ±100 for the full control effect
[17] = molecular target: Peroxisome proliferator-activated receptor delta (Homo sapiens) (UniProt Q03181); assay: qHTS assay to identify small molecule antagonists of the peroxisome proliferator-activated receptor delta (PPARd) signaling pathway (AID 743215; active = well fitted inhibition curve with a large enough effect in the signal ratio in the repeat runs, not every such curve was filed as active; the % refers to the signal ratio)
How it was run: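 HEK293H UAS-bla, PPARd; agonist L165041 300 nM final with cpd in DMSO; 37 C 17 h; FRET substrate, RT 2 h; fluorescence intensity.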

[18] = molecular target: Vitamin D3 receptor (Homo sapiens) (UniProt P11473); assay: qHTS assay to identify small molecule antagonists of the vitamin D receptor (VDR) signaling pathway (AID 743223; active = well fitted inhibition curve with a large enough effect in the signal ratio in the repeat runs, not every such curve was filed as active; the % refers to the signal ratio; also: % is scaled to controls: 0 for no effect and ±100 for the full control effect)
How it was run: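 VDR-bla cells were treated with compound plus 3 nM final 1alpha,25-dihydroxyvitamin D3 for 16 h at 37C. Beta-lactamase reporter read by B/G FRET substrate fluorescence after 2 h at room temperature. qHTS format.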

[19] = qHTS assay to identify small molecule antagonists of the vitamin D receptor (VDR) signaling pathway - cell viability counter screen (AID 743225; active = well fitted curve in the direction sought with a large enough effect in the repeat runs; an effect the other way counts as inactive or inconclusive)
How it was run: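 VDR-UAS-bla HEK 293T cells were plated and incubated 4 h at 37C, then dosed with compound plus 3 nM (final) 1-alpha,25-dihydroxyvitamin D3 for 16 h. After the 2 h beta-lactamase read, viability in the same wells was read as CellTiter-Glo luminescence after 30 min at room temperature.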

[20] = qHTS assay to identify small molecule antagonists of the peroxisome proliferator-activated receptor delta (PPARd) signaling pathway - cell viability counter screen (AID 743213; active = well fitted curve in the direction sought with a large enough effect in the repeat runs; an effect the other way counts as inactive or inconclusive)
How it was run: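 Agonist-stimulated (L165041, 300 nM final) HEK293H PPARd UAS-bla cells are exposed to compounds for 17 h at 37 C, and ATP-based luminescence (CellTiter-Glo) from the same wells reports cytotoxicity.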

C=C(C)C(=O)OCCOP(=O)(O)OCCOC(=O)C(=C)C
inactive: outcome [1] | outcome [2] | Potency [3] | Potency [4] | Potency [5] | outcome [6] | outcome [7] | Potency [8] | outcome [9] | outcome [10] | outcome [11] | Potency [12] | outcome [13] | outcome [14] | outcome [15] | outcome [16]

NCCS
inactive: outcome [1] | outcome [2] | outcome [17] | Potency [4] | outcome [6] | outcome [7] | outcome [18] | Potency [8] | outcome [9] | outcome [10] | outcome [11] | Potency [12] | outcome [13] | outcome [14] | outcome [15] | outcome [16]

O=C1c2ccccc2C(=O)c2cc(S(=O)(=O)O)ccc21
inactive: outcome [1] | outcome [2] | Potency [4] | outcome [6] | outcome [7] | outcome [18] | Potency [8] | outcome [9] | outcome [10] | outcome [11] | Potency [12] | outcome [13] | outcome [14] | outcome [15] | outcome [16]

CCCCCCOc1ccccc1C(N)=O
inactive: outcome [1] | outcome [2] | outcome [17] | Potency [4] | outcome [6] | outcome [7] | outcome [18] | Potency [8] | outcome [19] | outcome [9] | outcome [10] | outcome [11] | Potency [12] | outcome [13] | outcome [14] | outcome [15] | outcome [16]

CN(C)CCOCCO
inactive: outcome [1] | outcome [2] | outcome [20] | Potency [4] | Potency [5] | outcome [6] | Potency [8] | outcome [9] | outcome [10] | outcome [11] | Potency [12] | outcome [13] | outcome [14] | outcome [15] | outcome [16]

CCCCN
inactive: outcome [1] | outcome [2] | outcome [20] | outcome [6] | outcome [7] | Potency [8] | outcome [19] | outcome [9] | outcome [10] | outcome [11] | Potency [12] | outcome [13] | outcome [14] | outcome [15] | outcome [16]

O=S(O)(O)=S
inactive: activity change, negative = cytotoxicity [1] 0.0962% [at 5.95 µM] | activation [2] 0.0872% [at 5.95 µM] | ratio activity, negative = inhibition [17] 3.14% [at 6.26 µM] | viability change, negative = cytotoxic [4] 3.63% [at 5.95 µM] | activity change, negative = cytotoxicity [6] 6.74% [at 5.95 µM] | activity change, negative = cytotoxicity [8] -0.106% [at 5.95 µM] | activation [9] -0.163% [at 6.95 µM] | activity, negative = cytotoxic [10] 0.146% [at 6.95 µM] | activation [11] 0.601% [at 6.95 µM] | activity change, negative = cytotoxicity [12] -2.33% [at 6.95 µM] | activity, negative = cytotoxicity [13] 8.82% [at 8.39 µM] | activity change, negative = inhibition [14] 6.6% [at 8.39 µM] | viability change, negative = cytotoxic [15] 1.76% [at 6.97 µM] | activation [16] 11.4% [at 6.97 µM]

CCOC(=O)c1ccc(OC(=O)CCCCCN=C(N)N)cc1
inactive: outcome [1] | outcome [2] | outcome [20] | outcome [6] | Potency [8] | outcome [19] | outcome [9] | outcome [10] | outcome [11] | Potency [12] | outcome [13] | outcome [14] | outcome [15] | outcome [16]
